Measurements from PubChem BioAssay AID1159580 (chemical genetic matrix, 2015).
Among all 5,500 compounds or so, about 2,000 (36%) were called active. About 18% were inconclusive and are not listed. Rule as the data show it: active = normalized growth mostly below about 0.91 (no sharp cut-off); inconclusive = no clear call, values can overlap the other calls; inactive = mostly above about 0.92. Some of the results follow.

Experiment: chemical genetic growth profiling, strain panel (AID 1159580);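 also: tested at 20 µM; growth read once vehicle control cultures reached saturation at 30 °C; 1 = growth at the plate median or of vehicle wells; lower values mean less growth of the strain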
Details: S. cerevisiae deletion strains, growth OD

Measured: normalized growth

O=C(Cc1ccccc1)NO
inactive: locus YAL021C, strain ccr4, stronger effect = lower value 0.981 | locus YAL026C, strain drs2, stronger effect = lower value 0.983 | locus YAL030W, strain snc1, stronger effect = lower value 0.995 | locus YBL061C, strain skt5, stronger effect = lower value 0.957 | locus YBR009C, strain hhf1, stronger effect = lower value 0.993 | locus YBR023C, strain chs3, stronger effect = lower value 0.978 | locus YBR171W, strain sec66, stronger effect = lower value 0.96 | locus YBR231C, strain swc5, stronger effect = lower value 0.974 | locus YBR279W, strain paf1, stronger effect = lower value 0.976 | locus YCL011C, strain gbp2, stronger effect = lower value 0.978 | locus YCL016C, strain dcc1, stronger effect = lower value 0.96 | locus YCL061C, strain MRC1, stronger effect = lower value 0.975 | locus YCL069W, strain vba3, stronger effect = lower value 0.979 | locus YCR088W, strain abp1, stronger effect = lower value 0.978 | locus YDL005C, strain med2, stronger effect = lower value 0.956 | locus YDL040C, strain nat1, stronger effect = lower value 0.975 | locus YDR001C, strain nth1, stronger effect = lower value 0.972 | locus YDR069C, strain doa4, stronger effect = lower value 0.953 | locus YDR137W, strain rgp1, stronger effect = lower value 0.976 | locus YDR159W, strain sac3, stronger effect = lower value 0.964 | locus YDR195W, strain ref2 0.953 | locus YDR297W, strain sur2, stronger effect = lower value 0.987 | locus YDR334W, strain swr1, stronger effect = lower value 1.01 | locus YDR335W, strain msn5, stronger effect = lower value 0.982 | locus YDR392W, strain spt3, stronger effect = lower value 0.993 | locus YEL003W, strain gim4, stronger effect = lower value 0.974 | locus YEL037C, strain rad23, stronger effect = lower value 0.962 | locus YEL061C, strain CIN8 (second series), stronger effect = lower value 0.989 | locus YER015W, strain faa2, stronger effect = lower value 0.98 | locus YER016W, strain bim1, stronger effect = lower value 0.982 | locus YER111C, strain swi4, stronger effect = lower value 0.985 | locus YER155C, strain BEM2 (second series), stronger effect = lower value 0.925 | locus YFR010W, strain ubp6, stronger effect = lower value 0.983 | locus YGL167C, strain pmr1, stronger effect = lower value 0.969 | locus YGL173C, strain kem1, stronger effect = lower value 0.979 | locus YGL227W, strain vid30, stronger effect = lower value 0.961 | locus YGL240W, strain doc1, stronger effect = lower value 0.995 | locus YGL253W, strain hxk2, stronger effect = lower value 0.962 | locus YHR013C, strain ard1, stronger effect = lower value 0.944 | locus YHR027C, strain rpn1, stronger effect = lower value 0.974 | locus YHR142W, strain chs7, stronger effect = lower value 0.917 | locus YJL092W, strain hpr5, stronger effect = lower value 0.99 | locus YJL095W, strain BCK1 (second series), stronger effect = lower value 0.96 | locus YJL115W, strain asf1, stronger effect = lower value 0.961 | locus YJL129C, strain trk1, stronger effect = lower value 0.954 | locus YJL154C, strain vps35, stronger effect = lower value 0.989 | locus YJL164C, strain tpk1, stronger effect = lower value 0.977 | locus YJL166W, strain qcr8, stronger effect = lower value 0.966 | locus YKL160W, strain elf1, stronger effect = lower value 0.944 | locus YKR026C, strain gcn3, stronger effect = lower value 0.973 | locus YKR091W, strain srl3, stronger effect = lower value 0.973 | locus YLL001W, strain dnm1, stronger effect = lower value 0.98 | locus YLL026W, stronger effect = lower value 0.97 | locus YLL041C, strain sdh2, stronger effect = lower value 0.976 | locus YLR027C, strain aat2, stronger effect = lower value 0.973 | locus YLR221C, strain rsa3, stronger effect = lower value 0.992 | locus YLR258W, strain gsy2, stronger effect = lower value 0.973 | locus YLR262C, strain YPT6 (second series), stronger effect = lower value 0.978 | locus YLR320W, strain mms22, stronger effect = lower value 0.952 | locus YLR342W, strain FKS1, stronger effect = lower value 0.98 | locus YLR357W, strain rsc2, stronger effect = lower value 0.938 | locus YLR370C, strain arc18, stronger effect = lower value 0.981 | locus YLR384C, strain iki3, stronger effect = lower value 0.961 | locus YML120C, strain ndi1, stronger effect = lower value 0.981 | locus YMR058W, strain fet3, stronger effect = lower value 0.984 | locus YMR125W, strain sto1, stronger effect = lower value 0.963 | locus YMR129W, stronger effect = lower value 0.973 | locus YMR205C, strain PFK2, stronger effect = lower value 0.992 | locus YMR231W, strain pep5, stronger effect = lower value 0.975 | locus YNL071W, strain lat1, stronger effect = lower value 0.965 | locus YNL209W, strain ssb2, stronger effect = lower value 0.984 | locus YNL248C, strain rpa49, stronger effect = lower value 0.95 | locus YNL322C, strain KRE1 (second series), stronger effect = lower value 0.949 | locus YNR049C, strain mso1, stronger effect = lower value 0.983 | locus YOR001W, strain rrp6, stronger effect = lower value 1 | locus YOR070C, strain gyp1, stronger effect = lower value 0.98 | locus YOR080W, strain dia2, stronger effect = lower value 0.94 | locus YOR083W, strain WHI5, stronger effect = lower value 0.928 | locus YOR106W, strain vam3, stronger effect = lower value 0.939 | locus YOR265W, strain rbl2, stronger effect = lower value 0.976 | locus YOR270C, strain vph1, stronger effect = lower value 0.936 | locus YOR290C, strain snf2, stronger effect = lower value 0.969 | locus YPL051W, strain arl3, stronger effect = lower value 0.972 | locus YPL078C, strain atp4, stronger effect = lower value 0.97 | locus YPL106C, strain sse1, stronger effect = lower value 0.949 | locus YPL240C, strain hsp82, stronger effect = lower value 0.963
